According to PubChem BioAssay (NCI):
This is part of a sample that, as a whole, favours compounds with a hit. Of some 79,000 tested, about 15% had one in any assay. Active and inactive are the calls of the source. No stated cut-off is given here; in the data, active means growth inhibition above about 70%; inactive means the rest.

Experiments:
[1] = NCI Yeast Anticancer Drug Screen. Data for the rad50 strain (AID 155);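 further: 0% = growth of vehicle-only cultures of the same strain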; details: S. cerevisiae rad50 strain growth inhibition; at 50.0 µM; hits give high values
In short: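 A DNA repair-deficient yeast mutant serves as the test organism; compound-induced growth inhibition is calculated against vehicle-treated cells.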

[2] = NCI Yeast Anticancer Drug Screen. Data for the mec2-1 strain (AID 157); details: S. cerevisiae mec2-1 strain, at 50.0 µM, hits give high values
In short: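 Using mec2-1 yeast: add compound, measure growth, express inhibition versus vehicle-treated cultures.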

[3] = NCI Yeast Anticancer Drug Screen. Data for the sgs1 mgt1 strain (AID 161);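 further: 0% = growth of cultures given vehicle only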; details: S. cerevisiae sgs1 mgt1 strain, at 50.0 µM, hits give high values
In short: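 This yeast growth screen uses a strain with defined DNA-repair lesions; compound-treated growth is compared with vehicle-treated growth.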

[4] = NCI Yeast Anticancer Drug Screen. Data for the cln2 rad14 strain (AID 165);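 further: 0% = growth equal to vehicle treated cultures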; details: S. cerevisiae cln2 rad14 strain, at 50.0 µM, hits give high values
In short: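 Yeast strain cln2 rad14, bearing defects in cell cycle control and DNA repair, serves as the test system; values reflect growth inhibition compared with vehicle.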

[5] = NCI Yeast Anticancer Drug Screen. Data for the bub3 strain (AID 167); details: S. cerevisiae bub3 mutant strain, at 50.0 µM, hits give high values
In short: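 Inhibition values come from growth of compound-treated mutant yeast normalised to vehicle-treated controls.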

[6] = NCI Yeast Anticancer Drug Screen. Data for the mlh1 rad18 strain (AID 175); details: S. cerevisiae mlh1 rad18 strain growth inhibition; at 50.0 µM; hits give high values
In short: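 Steps: expose repair-defective yeast to compound; measure growth; express inhibition against vehicle-treated controls.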

Measured: growth inhibition

O=P(OCCCl)(OCCCl)C(c1ccccc1)(c1ccccc1)c1ccccc1
inactive: [1] 63.4% | [2] 35.7% | [4] 36.9% | [5] 38.5% | [6] 65.2%
active: [3] 72.6%

CC(=O)C1=CN(C)c2ccccc2S1
inactive: [1] 29.6% | [2] 1.75% | [3] 12.2% | [4] -2.55% | [5] -12.8% | [6] 6.15%

O=C(O)C1Cc2c([nH]c3ccccc23)C(CCCCO)N1 (configuration not stated)
inactive: [1] -31.6% | [2] -7.85% | [3] -15.9% | [4] -15.4% | [5] -26.4% | [6] -11.3%

NNC(=O)c1ccc(Cl)cc1Nc1ccccc1
inactive: [1] 24.9% | [2] 47% | [3] 59% | [4] 16.7% | [5] -17.2%
active: [6] 89%

COC(=O)c1c(-c2ccc(OC)c(OC)c2)cn(C)c1C
inactive: [1] 19.4% | [2] 12.8% | [3] 21% | [4] -6.15% | [5] 10.5% | [6] 25.2%

N#CC(OC(=O)c1ccccc1)C(OC(=O)c1ccccc1)C(COC(=O)c1ccccc1)OC(=O)c1ccccc1 (configuration not stated)
inactive: [1] -38.9% | [2] 6.3% | [3] 9.95% | [4] 20.5% | [5] -10.5% | [6] 26.6%

Nc1ccc2cc(S(=O)(=O)O)cc(O)c2c1
inactive: [1] 28.8% | [2] -4.55% | [3] -34.5% | [4] -85.8% | [5] 6.85% | [6] 15.2%

Cc1nnnn1-c1ccc2ccccc2c1
inactive: [1] -24.8% | [2] -24% | [3] -6.8% | [4] -20.6% | [5] -0.05% | [6] 4.45%

C=COS(=O)O
inactive: [1] -0.65% | [2] -3.45% | [3] -4.85% | [4] -6.7% | [5] 12.3% | [6] -0.15%

CN(C)C(=O)C1CCC(=O)N1 (configuration not stated)
inactive: [1] 3.1% | [2] 10.6% | [3] 6.6% | [4] -4.95% | [5] 10.6% | [6] -0.3%

Cc1cc2nc(-c3ccccn3)c(-c3ccccn3)nc2cc1C
inactive: [1] 2.05% | [2] -18.9% | [3] 6.9% | [4] 20.1% | [5] -7.75% | [6] 21.4%

CC(C)(C)c1ccc(P(=O)(O)C(C)(C)C)cc1
inactive: [1] -9.5% | [2] 5.9% | [3] -15.5% | [4] 35% | [5] 4.15% | [6] 6.95%

O=c1c(F)cn2c(=O)n1CCCCCCCn1c(=O)c(F)cn(c1=O)CCCCCCC2
inactive: [1] 1.3% | [2] -24.4% | [3] 1.65% | [4] 0.7% | [5] -13.4% | [6] 1.55%

CC(=O)NC1=C(Sc2ccc(Cl)cc2)C(=O)c2ccccc2C1=O
inactive: [1] 56.2% | [2] 15.8% | [3] 18.3% | [4] -56.4% | [5] 19.9% | [6] 33.2%

NCCCN(CCO)CCO
inactive: [1] -42.5% | [2] -3.1% | [3] -27.9% | [4] -31.9% | [5] -28.5% | [6] -20.4%

Cn1cnc([N+](=O)[O-])c1C(=O)NCc1ccccc1
inactive: [1] -2.5% | [2] 9.1% | [3] 5.15% | [4] -20.8% | [5] -7.35% | [6] -9.05%

Cc1cc(O)c(C(c2ccccn2)c2c(O)cc(C)[nH]c2=O)c(=O)[nH]1
inactive: [1] -4.85% | [2] 6.15% | [3] -7.9% | [4] -2.55% | [5] -0.25% | [6] 5%

O=C1CSc2nc3c(Cl)cc(Cl)cc3c(=O)n21
inactive: [1] 15.7% | [2] 24.6% | [3] 54.1% | [4] 8.2% | [5] 30.2% | [6] 46.1%

Cc1ccc(S(=O)NOCc2ccccc2)cc1 (configuration not stated)
inactive: [1] 3.25% | [2] 16.4% | [3] 5.3% | [4] 11.4% | [5] 11.1% | [6] 51%

CC(=O)Oc1ccccc1[C@H]1CC(=O)C[C@H](c2ccccc2OC(C)=O)C12C(=O)c1ccccc1C2=O
inactive: [1] -12.8% | [2] -18.4% | [3] -7.55% | [4] 30.1% | [5] -17.4% | [6] 9.3%

O=C(Nc1ccc(S(=O)(=O)N2CCCCC2)cc1)Oc1ccccc1C(=O)O
inactive: [1] 26.4% | [2] -4.5% | [3] 3.15% | [4] 16.1% | [5] -1.65% | [6] 4.8%

COC(=O)[C@]1(C)OP(OC)(OC)(OC)O[C@]1(C)C(=O)OC
inactive: [1] -3.4% | [2] -10.2% | [3] 3.25% | [4] -40.5% | [5] -2.15% | [6] -1.6%

CCCc1nc2c([nH]1)c(=O)n(C)c(=O)n2C
inactive: [1] 22.6% | [2] -14.3% | [3] 3.5% | [4] 9.85% | [5] -21.1% | [6] 22.6%

Cc1cn(CCCCCCCCCCCCOc2c3occc3cc3ccc(=O)oc23)c(=O)[nH]c1=O
inactive: [1] 20.1% | [2] 4.6% | [3] -3.5% | [4] 23.2% | [5] -2.35% | [6] 19.6%

CC(=O)c1cc2c(cc1C)C(C(C)C)CCC2(C)C (configuration not stated)
inactive: [1] 3.75% | [2] -14.6% | [3] 6.55% | [4] -18.8% | [5] 41.7% | [6] 6.85%

O=[N+]([O-])c1ccc2c(c1)C(=Nc1ccc(Cl)cc1)c1ccccc1-2
inactive: [1] -0.95% | [2] -8.6% | [3] -8% | [4] -32% | [5] 24.1% | [6] 5.45%

C/C(=C/OS(=O)(=O)C(F)(F)F)c1ccccc1
inactive: [1] -22.3% | [2] -0.2% | [3] -3.2% | [4] -8.55% | [5] -1.5% | [6] 4.25%

CC(C)(C)c1ccc(-c2cc3nc(-c4ccccc4)cc(=O)n3[nH]2)cc1
inactive: [1] -8.05% | [2] -30.3% | [3] 10.5% | [4] 5.9% | [5] 10.8% | [6] -0.55%

NC(Cc1ccc(O)cc1)C(=O)NCCS(=O)(=O)O (configuration not stated)
inactive: [1] 1.5% | [2] 9.85% | [3] 26.7% | [4] 11.2% | [5] 18.6% | [6] 0.65%

C[n+]1cc(Br)c2ccccc2c1
inactive: [1] 4.05% | [2] -6.25% | [3] 3.4% | [4] -13.2% | [5] 1.4% | [6] 3.45%

CCOC(=O)C(CCSC)(CCN(C)Cc1ccccc1)C(=O)OCC
inactive: [1] -23.1% | [2] -3.05% | [3] -6.9% | [4] -0.9% | [5] 8.85% | [6] -3.3%

c1ccc(P(CCNCCP(c2ccccc2)c2ccccc2)c2ccccc2)cc1
inactive: [1] -16% | [2] 11.8% | [3] 8.6% | [4] 10.3% | [5] 2.25% | [6] 6.75%

CCOC(=O)c1ccc(NC=O)cc1
inactive: [1] 4.1% | [2] 7.35% | [3] -8.75% | [4] -12.5% | [5] 1.95% | [6] -24.1%

CCC(C(N)C(=O)O)C(F)(F)F (configuration not stated)
inactive: [1] -19.4% | [2] -32.1% | [3] 1.4% | [4] 4.25% | [5] -22.1% | [6] -6.55%

Nn1c(-c2ccccc2)n[nH]c1=O
inactive: [1] 18.7% | [2] -15.7% | [3] 16.5% | [4] 25.9% | [5] 3.25% | [6] 9.45%

O=C(Nc1cccc([N+](=O)[O-])c1)Oc1ccc(-c2ccccc2)cc1
inactive: [1] 17.9% | [2] 36.2% | [3] 18.5% | [4] -3.75% | [5] 57.7% | [6] 25.4%

CCC(=O)[C@H]1CC[C@H]2[C@@H]3CCC4=CC(=O)CC[C@]4(C)[C@H]3CC[C@]12C
inactive: [1] -7.6% | [2] 26.9% | [3] 32% | [4] 6.5% | [5] 37.5% | [6] 2.45%

COC(=O)/C(C#N)=C(C)/C=C/c1ccc(OC)cc1
inactive: [1] 22.6% | [2] 14% | [3] 8% | [4] -15.6% | [5] 18.6% | [6] 22.2%

Cc1cccc([N+](=O)[O-])c1C
inactive: [1] 13.7% | [2] -10.4% | [3] 7.3% | [4] 23.4% | [5] 10.8% | [6] -15.6%

COC(=O)c1c(C)oc(C)c1-c1ccc(OCc2ccccc2)c(OC)c1
inactive: [1] 8.7% | [2] -12.8% | [3] -35.8% | [4] 7.6% | [5] 1.25% | [6] 2.7%

Nc1ncc([N+](=O)[O-])c(N)n1
inactive: [1] 2.75% | [2] 5.45% | [3] 7.75% | [4] 0.7% | [5] -13.8% | [6] 15.9%

CN(Cc1cnc2nc(N)nc(N)c2n1)c1ccc(C(=O)NC(CCC(=O)NC(CCC(=O)NC(CCC(=O)NC(CCC(=O)O)C(=O)O)C(=O)O)C(=O)O)C(=O)O)cc1 (configuration not stated)
inactive: [1] 42.8% | [2] -19.8% | [3] -35.9% | [4] -26.1% | [5] -41.6% | [6] -12.5%
